# An excerpt weighted towards active compounds, which were near 3.6% of everything screened.
# IMPase Li inh – IMPase inhibition in cells with lithium potentiation | CHO-M1 cells, IP1 TR-FRET (IP-One), carbachol + lithium | Potency, µM (highest dose often 59.4 µM), for inactives: at the highest dose activity, negative = IMPase inhibition, hits mostly inhibitors | actives 0.35% (n = 210,000) | AID 1457;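 further: IP1 builds up when IMPase is blocked and the TR-FRET signal falls; plate controls were basal vehicle for no effect and high inhibitor control for full effect; nearly all actives have a fitted effect of over 50% in size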
#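 IP1 accumulation measured by competitive TR-FRET in lysed CHO-M1 cells after 30 min compound exposure at 37C, with a small lithium addition to potentiate weak responses. Hill-equation AC50 from ratio and donor-channel data.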
# JMJD2E inh – JMJD2E (human) inhibition | B2RXH2 | JMJD2E catalytic domain, FDH-coupled NADH fluorescence (FDH is formaldehyde dehydrogenase) | Potency, µM (series often up to 57.1 µM), for the others: at the top dose activity change, negative = inhibition, most hits filed as inhibitors | actives 1.6% (n = 230,000) | AID 2147; active means well fitted inhibition curve with a large enough effect, not every such curve was filed as active; inconclusive means small, poorly fitted or top-dose-only effect, or another doubt; inactive means no such curve, though single readings can be large or run the other way;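 further: 0% = wells with enzyme and -100% = buffer wells without enzyme; nearly all actives have a fitted effect of over 50% in size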
# Target sequence (B2RXH2 1-337 limits assumed): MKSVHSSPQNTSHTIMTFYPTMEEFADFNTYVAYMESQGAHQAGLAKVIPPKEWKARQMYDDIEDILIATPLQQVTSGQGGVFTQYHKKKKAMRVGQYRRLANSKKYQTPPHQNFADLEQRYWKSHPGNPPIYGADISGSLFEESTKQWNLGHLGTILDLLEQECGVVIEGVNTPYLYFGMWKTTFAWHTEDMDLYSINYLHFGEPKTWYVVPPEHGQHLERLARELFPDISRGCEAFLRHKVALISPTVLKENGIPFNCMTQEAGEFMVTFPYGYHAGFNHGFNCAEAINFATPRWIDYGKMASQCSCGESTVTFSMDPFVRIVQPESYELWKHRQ
# Sfp PPTase inh – inhibitors of Bacillus subtilis Sfp phosphopantetheinyl transferase. Biochemical Sfp PPTase activity, qHTS. actives 3.5% (n = 310,000). Potency, µM, for the others: largest response in the series, negative = inhibition, usual class: inhibitors;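 further: the enzyme is Sfp with the accession as filed and its product quenches rhodamine fluorescence; 0% = enzyme reaction without inhibitor and -100% = no enzyme wells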
#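 Fluorescence-quenching assay: 15 nM Sfp-PPTase preincubated 15 min at room temperature with compound, then 5 uM rhodamine-CoA and 12.5 uM BHQ-2-labelled YbbR peptide added. Fluorescence (ex 525/em 598 nm) read at start and after 30 min; difference gives rate.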
# KAT2A inh – GCN5L2 (KAT2A) acetyltransferase inhibition | GCN5L2 HAT assay, ThioGlo1 CoA-SH fluorescence | Potency, µM (top dose mostly 58.9 µM), inactives show at the top dose activity change, negative = inhibition, usual class: inhibitors | actives 0.21% (n = 390,000) | AID 504327; further: on the % scale 0 is the no-effect control and ±100 the full control effect
#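 GCN5L2 (20 nM) in 50mM HEPES pH 7.5, 0.1mM EDTA, 0.01% Tween-20 preincubated 15 min with compounds at room temperature. Reaction started with H3(1-25) 75uM, acetyl-CoA 70uM, ThioGlo1 50uM; CoA-thiol fluorescence (Ex340/Em540) read at 0 and 20 min.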
# NPSR antagonist – neuropeptide S receptor (human) antagonism, cAMP | Q6W5P4 | CHO-NPSR cells, cAMP TR-FRET, antagonist mode | Potency, µM (top dose mostly 38.3 µM), without a hit: top-dose activity change, negative = inhibition, most hits filed as inhibitors | actives 1% (n = 220,000); further: on the % scale 0 is the no-effect control and ±100 the full control effect; nearly all actives have a fitted effect of over 50% in size
# Epigenetic derep – epigenetic control regulation, reporter derepression; murine LDR cells, GFP reporter derepression, 30 h; Potency, µM (titrated, usually from 53.9 µM), for inactives: at the top dose GFP activation, hits mostly activators; actives 0.2% (n = 280,000); further: % of control where 0% means no effect; nearly all actives have a fitted effect of over 60% in size
#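 Murine LDR cells bearing a silenced CMV-driven GFP reporter were exposed to compound for 30 h at 37 C. After PBS washes, GFP-positive cells (20-120 um objects) counted by laser-scanning microplate cytometry.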
# Active calls of the source: *; u = inconclusive; x = no result shown; [ ] = remark or other dose. Unless noted, the call rests on the fitted dose curve; in most records, active means well fitted curve in the direction sought with a large enough effect; inconclusive means small, poorly fitted or top-dose-only effect, or another doubt; inactive means no such curve, though single readings can be large; an effect the other way counts as inactive or inconclusive. Potency means the concentration at half of the fitted maximal effect.
SMILES,IMPase Li inh,JMJD2E inh,Sfp PPTase inh,KAT2A inh,NPSR antagonist,Epigenetic derep
CC(=O)O[C@]1(C(C)=O)CC[C@H]2[C@@H]3C[C@H](C)C4=CC(=O)CC[C@]4(C)[C@H]3CC[C@@]21C,-1%,8%,-14%,-5%,2.5µM*,-2%
Cc1cc(NC(=O)CSc2nnc(CNc3cccc(C(F)(F)F)c3)n2Cc2ccco2)no1,-6%[38.3 µM],-3%,-8%,0%,4%[46.1 µM],1%
C#CCOCCOCCOCCNc1nc(N2CCN(C(=O)[C@H]([C@@H](C)CC)n3cc([C@@H](N)CO)nn3)CC2)nc(N2CCN(C(=O)[C@H](CCCCN)n3cc([C@@H](N)C(C)CC)nn3)CC2)n1 (stereo partly specified),-3%,-1%,-14%,-6%,-47%,1%
CCn1c(SCC(=O)Nc2ccc3c(c2)OCCO3)nnc1-c1ccco1,18%[38.3 µM],0%,10%,3%,-10%[46.1 µM],-1%
O=C(NCC1CCCO1)c1nn2c(C(F)(F)F)cc(-c3ccc(Br)o3)nc2c1Br (stereo unspecified),x,x,50µM*,1%,x,x
COC(=O)[C@H]1O[C@@H](c2cc(OC)c(C)c(OC)c2O)[C@H](C)[C@@H](O)[C@H]1C,16%,-6%,-17%,x,x,-1%
O=C1NC(=O)c2cc(Nc3ccc(F)cc3)c(Nc3ccc(F)cc3)cc21,2%,x,u,-9%,x,7%
Cc1ccc(NC(=O)CC2SC3=NCCN3C2=O)cc1 (stereo unspecified),3%,2%,71µM*,-3%,u,u
O=C(NCc1ccco1)c1ccccc1-c1nc(-c2ccc(F)cc2)no1,x,0%,-5%,4%,-1%,0%
O=S(=O)(Nc1nc2ccccc2nc1Nc1ccc2c(c1)OCCO2)c1cccs1,u,22µM*,-2%,-16%,-18%[46.1 µM],1%
CC(C)(C)c1ccc(S(=O)(=O)/C=C/C#N)cc1,17%,0%,x,u,20µM*,0%
COc1ccccc1-c1cncnc1N(C)Cc1ccco1,15%,x,-16%,-11%,x,x
COCCNC(=O)/C(C#N)=C/c1cccc(/C=C(\C#N)C(=O)NCCOC)c1,16%,-3%,20µM*,-3%,0%,u
COc1ccc(NS(=O)(=O)c2cccc(C(=O)N/N=C/c3ccc4c(c3)OCCO4)c2)cc1,-4%,-1%,16µM*,-7%,3%,2%
Cc1ccc(C)c([C@@H]2NC(=O)c3ccccc3N2)c1,0%,x,x,x,x,x
COCCN(CC(=O)NC1CCCCC1)C(=O)CSc1nc2ccccc2o1,33%[38.3 µM],-3%,8%,0%,-6%[46.1 µM],0%
O=C1NC(C(=O)O)=CC(c2ccc([N+](=O)[O-])cc2)N1 (stereo unspecified),x,-7%,8.9µM*,-21%,-5%,-1%
Cc1ccc(C(=O)CSC2=NC(N)=C(C#N)C3(CCCCC3)C2C(N)=O)cc1 (stereo unspecified),5%[38.3 µM],-5%,45µM*,-4%,-9%[46.1 µM],-4%
Cc1n[nH]c(=S)n1/N=C/c1ccc(-c2ccccc2[N+](=O)[O-])o1,17%[38.3 µM],-24%,8.9µM*,-6%,-11%[46.1 µM],-2%
CCN1/C(=C/c2ccc3cccc(C)c3[n+]2CC)Sc2ccccc21,-10%[38.3 µM],0%,8.9µM*,u,10µM*,u
C[C@H]1[C@H](O)[C@@H](C)C=CC=CC=CC=CC=CC=CC=C[C@H](O[C@@H]2O[C@@H](C)[C@H](O)[C@@H](N)[C@@H]2O)C[C@@H]2O[C@](O)(C[C@@H](O)C[C@@H](O)[C@@H](O)CC[C@@H](O)C[C@@H](O)CC(=O)O[C@H]1C)C[C@H](O)[C@H]2C(=O)O,-11%,x,x,x,x,x
Cc1ccc(Nc2c(-c3ccccn3)nc3cc(C)ccn23)cc1,13%,0%,1%,-2%,u,1%
CSc1nc(NCCOCCO)c2sc3nc(-c4ccco4)c4c(c3c2n1)CCC4,-11%[38.3 µM],u,35µM*,u,-22%[46.1 µM],1%
N#C/C(=N\Nc1ccc([N+](=O)[O-])cc1)C(N)=S,x,-19%,45µM*,-6%,u,2%
N#CCCn1c(=O)cnc2cnc(Oc3cccc(Cl)c3)nc21,13%,x,16%,-3%,x,x
CN1CCN(NC(=O)c2cc(-c3cccc(Cl)c3)nc3ccccc23)CC1,3%,2%,-9%,-9%,-11%,0%
CC(=NCCc1c(C)[nH]c2ccc(C)cc12)C1=C(O)CC(c2ccccc2)CC1=O (stereo unspecified),9%,-4%,1%,-9%,-47%,-1%
C1=CC2CC1CC2CN1CCN(Cc2ccccc2)CC1 (stereo unspecified),45%[38.3 µM],u,79µM*,0%,-4%[46.1 µM],-2%
